The whole screen tested about 5,500 compounds, of which about 2,000 (36%) were called active. Inconclusive results (about 18%) are left out. Rule as the data show it: active = normalized growth mostly below about 0.91 (no sharp cut-off); inconclusive = no clear call, values can overlap the other calls; inactive = mostly above about 0.92. The list shows a part of the results.
Assay: chemical genetic growth profiling, strain panel (AID 1159580);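 also: tested at 20 µM; growth read once vehicle control cultures reached saturation at 30 °C; 1 = growth at the plate median or of vehicle wells; lower values mean less growth of the strain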
Details: growth OD

Measured: normalized growth

CCCCc1nc(Cl)c(CO)n1Cc1ccc(-c2ccccc2-c2nn[nH]n2)cc1
inactive: S. cerevisiae deletion strains, locus YJR075W, strain HOC1, active compounds read low 0.999 | S. cerevisiae deletion strains, locus YKL009W, strain mrt4, active compounds read low 0.985 | S. cerevisiae deletion strains, locus YKL068W, active compounds read low 0.997 | S. cerevisiae deletion strains, locus YKL085W, strain MDH1 (second series), active compounds read low 0.992 | S. cerevisiae deletion strains, locus YKL085W, strain MDH1, active compounds read low 0.992 | S. cerevisiae deletion strains, locus YKL160W, strain elf1, active compounds read low 0.991 | S. cerevisiae deletion strains, locus YKL190W, strain CNB1, active compounds read low 1.01 | S. cerevisiae deletion strains, locus YKR001C, strain vps1, active compounds read low 0.99 | S. cerevisiae deletion strains, locus YKR026C, strain gcn3, active compounds read low 0.988 | S. cerevisiae deletion strains, locus YKR091W, strain srl3, active compounds read low 0.991 | S. cerevisiae deletion strains, locus YLL001W, strain dnm1, active compounds read low 0.98 | S. cerevisiae deletion strains, locus YLL026W, active compounds read low 0.992 | S. cerevisiae deletion strains, locus YLL041C, strain sdh2, active compounds read low 0.992 | S. cerevisiae deletion strains, locus YLR027C, strain aat2, active compounds read low 0.993 | S. cerevisiae deletion strains, locus YLR039C, strain RIC1, active compounds read low 1.02 | S. cerevisiae deletion strains, locus YLR058C, strain SHM2, active compounds read low 0.997 | S. cerevisiae deletion strains, locus YLR102C, strain apc9, active compounds read low 0.994 | S. cerevisiae deletion strains, locus YLR113W, strain HOG1, active compounds read low 1.01 | S. cerevisiae deletion strains, locus YLR221C, strain rsa3, active compounds read low 0.987 | S. cerevisiae deletion strains, locus YLR258W, strain gsy2, active compounds read low 0.998 | S. cerevisiae deletion strains, locus YLR262C, strain YPT6 (second series), active compounds read low 0.995 | S. cerevisiae deletion strains, locus YLR262C, strain YPT6, active compounds read low 1.04 | S. cerevisiae deletion strains, locus YLR268W, strain sec22, active compounds read low 0.999 | S. cerevisiae deletion strains, locus YLR320W, strain mms22, active compounds read low 0.985 | S. cerevisiae deletion strains, locus YLR330W, strain CHS5, active compounds read low 1.01 | S. cerevisiae deletion strains, locus YLR342W, strain FKS1 (second series), active compounds read low 0.997 | S. cerevisiae deletion strains, locus YLR342W, strain FKS1, active compounds read low 1.01 | S. cerevisiae deletion strains, locus YLR357W, strain rsc2, active compounds read low 0.993 | S. cerevisiae deletion strains, locus YLR370C, strain arc18, active compounds read low 0.987 | S. cerevisiae deletion strains, locus YLR371W, strain rom2, active compounds read low 0.997 | S. cerevisiae deletion strains, locus YLR384C, strain iki3, active compounds read low 0.974 | S. cerevisiae deletion strains, locus YLR418C, strain cdc73, active compounds read low 1 | S. cerevisiae deletion strains, locus YML016C, strain PPZ1, active compounds read low 1 | S. cerevisiae deletion strains, locus YML032C, strain rad52, active compounds read low 1 | S. cerevisiae deletion strains, locus YML120C, strain ndi1, active compounds read low 0.981 | S. cerevisiae deletion strains, locus YML124C, strain tub3, active compounds read low 0.997 | S. cerevisiae deletion strains, locus YMR058W, strain fet3, active compounds read low 1 | S. cerevisiae deletion strains, locus YMR078C, strain ctf18, active compounds read low 0.999 | S. cerevisiae deletion strains, locus YMR125W, strain sto1, active compounds read low 0.982 | S. cerevisiae deletion strains, locus YMR129W, active compounds read low 0.994 | S. cerevisiae deletion strains, locus YMR205C, strain PFK2, active compounds read low 0.998 | S. cerevisiae deletion strains, locus YMR223W, strain ubp8, active compounds read low 1 | S. cerevisiae deletion strains, locus YMR231W, strain pep5, active compounds read low 0.982 | S. cerevisiae deletion strains, locus YMR263W, strain SAP30, active compounds read low 1.02 | S. cerevisiae deletion strains, locus YMR307W, strain GAS1, active compounds read low 0.911 | S. cerevisiae deletion strains, locus YNL067W, strain RPL9B, active compounds read low 1.02 | S. cerevisiae deletion strains, locus YNL071W, strain lat1, active compounds read low 1 | S. cerevisiae deletion strains, locus YNL128W, strain TEP1, active compounds read low 1.01 | S. cerevisiae deletion strains, locus YNL153C, strain GIM3, active compounds read low 1.01 | S. cerevisiae deletion strains, locus YNL183C, strain NPR1, active compounds read low 1.01 | S. cerevisiae deletion strains, locus YNL209W, strain ssb2, active compounds read low 0.979 | S. cerevisiae deletion strains, locus YNL233W, strain BNI4, active compounds read low 1.02 | S. cerevisiae deletion strains, locus YNL248C, strain rpa49, active compounds read low 0.996 | S. cerevisiae deletion strains, locus YNL250W, strain rad50, active compounds read low 0.993 | S. cerevisiae deletion strains, locus YNL271C, strain bni1, active compounds read low 0.995 | S. cerevisiae deletion strains, locus YNL298W, strain CLA4, active compounds read low 0.989 | S. cerevisiae deletion strains, locus YNL307C, strain MCK1, active compounds read low 1.02 | S. cerevisiae deletion strains, locus YNL322C, strain KRE1 (second series), active compounds read low 0.971 | S. cerevisiae deletion strains, locus YNL322C, strain KRE1, active compounds read low 1.01 | S. cerevisiae deletion strains, locus YNR049C, strain mso1, active compounds read low 0.985 | S. cerevisiae deletion strains, locus YNR052C, strain pop2, active compounds read low 0.99 | S. cerevisiae deletion strains, locus YOL006C, strain TOP1, active compounds read low 1.04 | S. cerevisiae deletion strains, locus YOL012C, strain htz1 0.901 | S. cerevisiae deletion strains, locus YOL147C, strain pex11, active compounds read low 1 | S. cerevisiae deletion strains, locus YOR001W, strain rrp6, active compounds read low 0.978 | S. cerevisiae deletion strains, locus YOR061W, strain CKA2, active compounds read low 1.01 | S. cerevisiae deletion strains, locus YOR069W, strain VPS5, active compounds read low 1 | S. cerevisiae deletion strains, locus YOR070C, strain gyp1, active compounds read low 0.986 | S. cerevisiae deletion strains, locus YOR080W, strain dia2, active compounds read low 0.978 | S. cerevisiae deletion strains, locus YOR083W, strain WHI5, active compounds read low 0.981 | S. cerevisiae deletion strains, locus YOR106W, strain vam3, active compounds read low 1 | S. cerevisiae deletion strains, locus YOR136W, strain idh2, active compounds read low 1 | S. cerevisiae deletion strains, locus YOR144C, strain elg1, active compounds read low 1 | S. cerevisiae deletion strains, locus YOR184W, strain ser1, active compounds read low 1 | S. cerevisiae deletion strains, locus YOR231W, strain MKK1, active compounds read low 0.965 | S. cerevisiae deletion strains, locus YOR265W, strain rbl2, active compounds read low 0.999 | S. cerevisiae deletion strains, locus YOR270C, strain vph1, active compounds read low 0.97 | S. cerevisiae deletion strains, locus YOR290C, strain snf2, active compounds read low 1 | S. cerevisiae deletion strains, locus YOR316C, strain cot1, active compounds read low 0.999 | S. cerevisiae deletion strains, locus YPL051W, strain arl3, active compounds read low 0.99 | S. cerevisiae deletion strains, locus YPL055C, strain LGE1, active compounds read low 1.01 | S. cerevisiae deletion strains, locus YPL078C, strain atp4, active compounds read low 0.985 | S. cerevisiae deletion strains, locus YPL106C, strain sse1, active compounds read low 0.964 | S. cerevisiae deletion strains, locus YPL240C, strain hsp82, active compounds read low 1.02 | S. cerevisiae deletion strains, locus YPL241C, strain CIN2, active compounds read low 1.01 | S. cerevisiae deletion strains, locus YPL256C, strain CLN2, active compounds read low 0.967 | S. cerevisiae deletion strains, locus YPR119W, strain clb2, active compounds read low 0.995 | S. cerevisiae deletion strains, locus YPR141C, strain kar3, active compounds read low 1 | S. cerevisiae deletion strains, locus YPR163C, strain tif3, active compounds read low 1.01 | S. cerevisiae deletion strains, locus YPR167C, strain met16, active compounds read low 0.998 | S. cerevisiae deletion strains, strain wtn01, active compounds read low 0.989 | S. cerevisiae strains, strain wild type, active compounds read low 1.01
